Most compounds without a hit are left out; they make up all but 17% or so of the library.
ATXN2 expr inh: inhibitors of ATXN2 expression | HEK-293 ATXN2-luciferase reporter, luminescence, 24 h | Potency, µM (series often up to 57 µM), for the others: at the highest dose activity change, negative = inhibition, most hits filed as inhibitors | 360,000 tested, 0.72% active | AID 1745845; also: % is scaled to controls: 0 for no effect and ±100 for the full control effect; nearly all actives have a fitted effect of over 55% in size
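ATXN2-luciferase reporter cells (luciferase flanked by upstream and downstream ATXN2 gene portions) were treated 24 h at 37 °C with compounds at up to 57 uM. SteadyGlo luminescence gave expression; GF-AFC fluorescence gave viability.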
TGFb SMAD3 inh: TGF-b pathway inhibition. HepG2 CAGA-GFP TGF-b/SMAD3 reporter, GFP fluorescence, 18 h; TGF-beta stimulated, 500 pg/mL final. Potency, µM (series often up to 46.1 µM), for the others: at the highest dose activity, negative = inhibition, actives largely listed as inhibitors. 410,000 tested, 1.2% active. AID 588855; also: % is scaled to controls: 0 for no effect and ±100 for the full control effect; nearly all actives have a fitted effect of over 65% in size
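Per well, imaged GFP fluorescence of HEPG2 CAGA-GFP cells gives the signal; cells get compound, then TGF-beta (500 pg/mL final), 18 h at 37 degrees C; %Activity versus -TGF-beta and +DMSO controls.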
S2 tox: viability counter-screen for ATXN expression inhibitors. S2 cells (HEK-293 line with an ATXN2-luciferase reporter) viability, CellTiter-Fluor protease fluorescence, 24 h. Potency, µM (titrated, usually from 56.7 µM), hits mostly cytotoxic. 400,000 tested, 0.49% active; also: nearly all actives have a fitted effect of over 40% in size
HepG2 tox: kills HepG2 cells in TGF-b inhibitor counter-screen; Potency, µM (doses to about 46.1 µM), for the others: at the top dose activity change, negative = cytotoxicity, actives largely listed as cytotoxic; AID 588856; HepG2 CAGA-GFP viability, ATP luminescence, 18 h; 410,000 tested, 0.76% active
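CellTiter-Glo luminescence gave cytotoxicity after 18 hours at 37 degrees C. The cells were HepG2 CAGA-GFP in 1% FBS DMEM, stimulated with 500 pg/mL TGF-beta after compound addition. %Activity was normalised to no-cell wells (complete cell-killing) and DMSO (no toxicity), and curves were fitted and classified.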
DT40 TDP1 CPT: DT40-hTDP1 cell growth loss with CPT. chicken DT40 Tdp1-/-;hTDP1 cells + 20 nM CPT, ATP luminescence, 48 h. Potency, µM (top dose mostly 46.2 µM), inactives show at the top dose activity change, negative = growth inhibition, usual class: inhibitors. 420,000 tested, 12% active. AID 686979; also: % is scaled to controls: 0 for no effect and ±100 for the full control effect; nearly all actives have a fitted effect of over 55% in size
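Chicken DT40 Tdp1-/- cells stably complemented with human TDP1 were seeded at 400 cells/well in medium containing 20 nM camptothecin, exposed to pin-transferred compounds, and grown at 37 °C for at least 48 hr. Viability was read as ATP luminescence.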
DT40 TDP1 no CPT: qHTS for Inhibitors of human tyrosyl-DNA phosphodiesterase 1 (TDP1): qHTS in cells in absence of CPT. Potency, µM (highest dose often 46.2 µM), inactives show at the top dose activity change, negative = growth inhibition, most hits filed as inhibitors. 420,000 tested, 15% active. DT40 Tdp1-/- hTDP1 cells, no CPT, ATP luminescence, 48 h; also: % is scaled to controls: 0 for no effect and ±100 for the full control effect; nearly all actives have a fitted effect of over 55% in size
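A cellular qHTS used chicken DT40 cells lacking endogenous Tdp1 but carrying stably transfected human TDP1. Compounds were applied without camptothecin, and cell growth kinetics were judged by ATP-dependent luminescence after ≥48 hr.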
* marks the source's active call; other numbers are inactive results; i = inactive; ? = inconclusive; · = not tested or not shown. Calls follow the shape of the dose curve; as a rule, active = well fitted curve in the direction sought with a large enough effect; inconclusive = small, poorly fitted or top-dose-only effect, or another doubt; inactive = no such curve, though single readings can be large; an effect the other way counts as inactive or inconclusive. Potency is read from the fitted curve at half-maximal effect.

SMILES	ATXN2 expr inh	TGFb SMAD3 inh	S2 tox	HepG2 tox	DT40 TDP1 CPT	DT40 TDP1 no CPT
Cc1ccc(NS(=O)(=O)c2ccc(NC(=O)c3ccc(-c4ccccc4)cc3)cc2)c(C)c1	?	-3%	?	10%	23µM*	23µM*
CCOc1ccc(-c2c[n+](=O)c3c(n2[O-])CCCC3)c(OCC)c1	1%	-14%	i	-7%	-3%	-8%
Cc1c(C)[n+](=O)c(C)c(C)n1[O-]	17%	11%	i	-2%	-3%	-7%
CCCCC(=O)Nc1cccc(-c2nnc(-c3ccccc3)o2)c1	-21%	31%	i	-20%	23µM*	23µM*
CC(=O)c1ccc(NC(=O)CCc2c(C)nn(-c3ccc4nnc(C)n4n3)c2C)cc1	·	26%	·	6%	1%	-13%
CC(C)c1ccc(NC(=O)CSc2nc3ccccc3nc2N2CCCC2)cc1	-2%	-3%	i	-18%	18µM*	13µM*
CC(Sc1nc2ccccc2c(=O)n1C)C(=O)N(C)C1CCCCC1 (centres undefined)	-23%	-23%	?	-14%	10µM*	7.3µM*
CC1CN(C(=O)N2CCC(C(=O)NCc3ccccc3F)CC2)c2cc(Cl)ccc2O1 (centres undefined)	·	-15%	·	-29%	21µM*	15µM*
CCNc1nc(SCCOc2ccc(Cl)cc2Cl)nc(N(C)C)n1	-31%	?	i	-41%	?	?
O=C(CN1CCOCC1)Nc1ccccc1Sc1ccccc1	8%	10%	i	9%	30%	7%
O=c1c(-c2ccc(F)cc2)nc2cnc(N3CCOCC3)nc2n1Cc1ccc(F)cc1	·	·	·	·	11%	2%
CCOC(=O)c1[nH]c(C)c(CCC(=O)N2CCN(c3ccc(Cl)cc3)CC2)c1C	?	-27%	?	-4%	?	23µM*
COc1cccc(CNc2nc3ccccc3n2C(C)C)c1O	27%	-1%	i	-1%	21µM*	?
CCN(CC)C(=O)Cn1cc(S(=O)(=O)CC(=O)Nc2ccc(F)cc2)c2ccccc21	4%	-14%	i	-16%	-12%	-13%
Cc1cc(C)c2c(c1)/C(=N/NC(=O)c1cc(C)oc1C)CCC2	-5%	1%	i	-16%	-23%	-26%
Cc1nc([N+](=O)[O-])c(Br)n1CC(=O)c1ccc(Cl)cc1	?	?	?	-89%	8.2µM*	7.3µM*
N#Cc1c(NC(=O)CSc2nnnn2C2CCCCC2)sc2c1CCCC2	-1%	0%	i	11%	?	16µM*
C[C@@H]1CN([C@@H](C)CO)S(=O)(=O)c2ccc(Br)cc2O[C@H]1CN(C)Cc1ccc(-c2ccccc2)cc1	?	?	?	-63%	21µM*	5.8µM*
CC(C)(C)c1ccc(C(=O)O/N=C(\N)c2ccccn2)cc1	?	8%	i	1%	23µM*	-22%
COc1ccc(CCN2C(=O)c3ccccc3C2c2nnnn2C(C)C)cc1OC (centres undefined)	7%	·	i	·	?	-29%
Cc1ccc(Cn2c(C(=O)O)c(CNCc3cccs3)c3ccc(C)cc32)cc1	?	?	?	-53%	15µM*	?
O=C(c1ccccc1Cl)N1CCCCC1CCN1CCCCC1 (centres undefined)	·	1%	·	-12%	-21%	-6%
CC(=O)c1sc(Nc2nc3cc4c(cc3s2)OCO4)nc1C	25%	6%	·	-8%	-1%	?
Cc1ccc(S(=O)(=O)c2cn(Cc3ccccc3F)c3cc4c(cc3c2=O)OCO4)cc1	-20%	-2%	i	6%	5.8µM*	?
CCN(CC)c1ccc(-n2nc3cc(C)c(NC(=O)c4ccccc4C)cc3n2)c(C)c1	·	39%	·	-34%	16µM*	21µM*
SMILES	ATXN2 expr inh	TGFb SMAD3 inh	S2 tox	HepG2 tox	DT40 TDP1 CPT	DT40 TDP1 no CPT
Fc1ccc(CNc2ncnc3c2cnn3-c2ccccc2)cc1	2%	-11%	i	-11%	?	?
Cc1cc(CNC(=O)c2cccc([N+](=O)[O-])c2C)c2ccccc2n1	-37%	0%	·	-3%	10µM*	12µM*
COCC(=O)N1CCC2(CCCN(C(c3ccccc3)c3ccccc3)C2)CC1	·	·	·	·	8%	?
O=C(C#Cc1ccccc1)Nc1ccc(F)cc1	15%	?	i	29%	?	12µM*
CCN1C(=O)[C@H]2[C@@H](c3ccc(OC)cc3)N[C@]3(CCCN(CCC(C)C)C3=O)[C@H]2C1=O	-4%	8%	i	2%	-2%	-28%
CCn1nc(C)c(NC(=O)c2cnn3c(C(F)F)cc(-c4ccccc4)nc23)c1C	·	9%	i	11%	?	?
COC(=O)c1c(NC(=O)COc2ccc(OC)cc2)sc2c1CCC(C)C2 (centres undefined)	?	13µM*	?	-100%	?	7.3µM*
c1ccc(CNc2ncnc3sccc23)cc1	·	-23%	i	-38%	8.2µM*	7.3µM*
Cc1ccc(Nc2nc(NCc3ccco3)nc3nccnc23)c(C)c1	·	2%	·	7%	?	?
CN(C(=O)COC(=O)c1ccccc1C(=O)N1CCN(c2ccccc2)CC1)c1ccccc1	-8%	0%	i	6%	?	?
Cc1ccc(NC(=O)c2cccc3c2C(=O)N(C2CCCCC2)C3)cc1	2%	9%	i	0%	?	21µM*

Screening results (PubChem BioAssay)
